Out of some 310,000 compounds screened, about 14,000 (4.5%) showed an effect of 50% or more. Effects have a minus sign here. Shown is part of a subset that was picked to be rich in strong results.
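Also: peak tail current of the secondary pulse compared with the same well before compound.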

The target of the experiment is human ether-à-go-go-related gene (hERG) potassium channel (human, UniProt Q12809). The experiment can be described thus: primary screen, population patch clamp on CHO cells stably expressing hERG; higher = less effect of the substance.
Sequence of human ether-à-go-go-related gene (hERG) potassium channel (Q12809 whole entry, looked up): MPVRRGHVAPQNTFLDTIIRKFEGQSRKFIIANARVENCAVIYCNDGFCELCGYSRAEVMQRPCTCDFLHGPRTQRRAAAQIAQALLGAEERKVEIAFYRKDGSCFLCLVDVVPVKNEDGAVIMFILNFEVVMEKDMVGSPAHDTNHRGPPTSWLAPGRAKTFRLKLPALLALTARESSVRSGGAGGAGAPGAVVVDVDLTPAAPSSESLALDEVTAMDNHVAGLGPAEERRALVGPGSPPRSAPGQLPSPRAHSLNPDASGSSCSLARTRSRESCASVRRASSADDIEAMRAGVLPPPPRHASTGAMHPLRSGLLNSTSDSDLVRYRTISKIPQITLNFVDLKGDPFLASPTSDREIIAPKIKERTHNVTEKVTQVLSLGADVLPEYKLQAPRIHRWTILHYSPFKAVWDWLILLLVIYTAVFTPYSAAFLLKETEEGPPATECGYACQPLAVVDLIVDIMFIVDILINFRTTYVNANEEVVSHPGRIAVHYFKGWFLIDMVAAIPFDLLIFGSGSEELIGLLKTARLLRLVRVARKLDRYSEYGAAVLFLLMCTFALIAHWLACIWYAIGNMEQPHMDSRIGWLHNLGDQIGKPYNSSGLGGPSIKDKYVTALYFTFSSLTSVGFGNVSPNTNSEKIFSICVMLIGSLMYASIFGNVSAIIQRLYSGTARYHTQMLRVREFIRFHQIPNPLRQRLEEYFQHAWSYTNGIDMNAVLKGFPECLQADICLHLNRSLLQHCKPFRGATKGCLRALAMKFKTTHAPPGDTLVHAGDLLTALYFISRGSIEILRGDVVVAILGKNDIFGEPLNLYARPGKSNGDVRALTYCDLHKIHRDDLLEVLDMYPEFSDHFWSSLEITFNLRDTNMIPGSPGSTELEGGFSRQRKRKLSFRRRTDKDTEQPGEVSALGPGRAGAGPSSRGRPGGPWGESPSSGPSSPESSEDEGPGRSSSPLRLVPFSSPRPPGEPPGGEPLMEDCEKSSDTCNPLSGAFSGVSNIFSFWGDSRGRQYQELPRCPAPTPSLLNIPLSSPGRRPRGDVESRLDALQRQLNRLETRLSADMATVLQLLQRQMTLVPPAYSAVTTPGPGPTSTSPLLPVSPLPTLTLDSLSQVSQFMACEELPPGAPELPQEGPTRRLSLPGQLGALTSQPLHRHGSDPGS
`Nc1ccc(Oc2ccc(Br)cc2)cc1`: the “hERG current change (%, negative = inhibition) at 10uM” value was determined as -4.61%.
As for `Cc1c(C#N)c(NC(=O)c2ccccc2)n(Cc2ccccc2)c1C`, the “hERG current change (%, negative = inhibition) at 10uM” value is 2.21%.
The figure for `COc1ccc(CNc2nc3nc(C)c(Cl)c(C)n3n2)cc1OC` is -7.54%; for `CCOc1ccc(C(=O)NCC(=O)NCC(c2ccc(OC)cc2)N2CCCC2)cc1` (stereo not drawn) it is -4.71%; for `COc1ccc2sc(-c3ccc(SC)cc3)c(C#CC(C)(C)O)c2c1` it is 11.6%.
The figure for `C=CCNC(=O)C(=O)Nc1ccc2c(c1)N(S(=O)(=O)c1cccs1)CCC2` is -14.7%; for `CN1C2CCC1CC(OC(=O)c1c[nH]c3ccccc13)C2` (stereo not drawn) it is -59.1%; for `CCN(CC)C(=O)C1CCCN(c2ccccc2[N+](=O)[O-])C1` (stereo not drawn) it is -1.67%.
The figure for `Cc1cc(C)cc(NC(=S)NC2CC3CCCC(C2)N3C2CC2)c1` (stereo not drawn) is -67.3%; for `Br.O=C(CN1C2=NCCN2c2ccccc21)c1ccc2c(c1)OCO2` it is -60.9%; for `COc1ccc(C(=O)C2CCCN(C(=O)CCc3ccccn3)C2)c(C)c1` (stereo not drawn) it is -14.7%.
Take `CC(C)NC(=O)c1sc(=S)n2c1[nH]c(=O)c1ccc(C(=O)NCCc3ccc(Cl)cc3)cc12`: the “hERG current change (%, negative = inhibition) at 10uM” value was 14.1%.
Turning to `S=C(Nc1ccc(Cl)cc1)N(CCCN1CCOCC1)Cc1cccs1`, the “hERG current change (%, negative = inhibition) at 10uM” value is listed as -32.4%.
With `O=C(c1cccc(S(=O)(=O)N2CCc3ccccc32)c1)N1CCc2ccccc2C1`, the “hERG current change (%, negative = inhibition) at 10uM” value amounted to -13%.
The figure for `Cc1ccc(SCC(=O)OCC(=O)N2CCN(C(=O)c3ccco3)CC2)c(C)c1` is -41.6%; for `COc1ccccc1N1CCN(c2cc(N3CCCC3)nc(C)n2)CC1` it is -65.3%; for `CSCCC(NC(=O)c1ccc(Cl)cc1)C(=O)OCC(=O)NCc1ccco1` (stereo not drawn) it is -23.8%.
The figure for `OC1(c2cccs2)CN(c2ccccc2)C2=[N+]1CCCC2.[Br-]` (stereo not drawn) is 4.63%; for `O=C(NNC(=O)C1CCN(Cc2cccc(F)c2)CC1)c1cccc(Cl)c1` it is -8.28%; for `C=CCNC(=O)CSc1nc2ccccc2c(=O)n1CCc1ccc(OC)c(OC)c1` it is -15.4%.
The figure for `CCN(CC(=O)Nc1cc(OC)ccc1OC)Cc1nc2ccccc2c(=O)[nH]1` is -8.33%; for `CC(=O)c1c(C)[nH]c(C(=O)COC(=O)CNS(=O)(=O)c2ccccc2)c1C` it is -2.66%.
`COc1ccc(NC(=O)NC2(C(=O)N3CCCC3)CCCCC2)cc1`: the “hERG current change (%, negative = inhibition) at 10uM” value amounted to 22%.
As for `CS/C(=N\S(=O)(=O)c1ccccc1)c1ccccc1`, the “hERG current change (%, negative = inhibition) at 10uM” value is 0.781%.
In the case of `COc1ccc(/C=C(\NC(=O)c2ccc(Cl)cc2)C(=O)NCCCN2CCOCC2)cc1OC`, the “hERG current change (%, negative = inhibition) at 10uM” value is reported as 13.9%.
With `CN(C)CCOC(=O)c1ccc2c(c1)S(=O)(=O)c1ccccc1C2=O.Cl` the figure was -6.3%; with `CCOC(=O)c1ccc(N=C(C)c2c(O)[nH]c(=O)[nH]c2=O)cc1`, 10.8%.
With `CSc1nc(N(C)C)c2ccccc2n1` the figure was -19%.
Turning to `Cc1ccc(C#CC[N+]2(CC#Cc3ccc(C)cc3)CCCCC2)cc1.[Br-]`, the “hERG current change (%, negative = inhibition) at 10uM” value is on record as -106%.
As for `Fc1ccc(NC(=S)NCc2cccnc2)cc1`, the “hERG current change (%, negative = inhibition) at 10uM” value is 13.1%.
In the case of `O=C(NC(=S)NCCN1CCOCC1)c1ccc(F)cc1`, the “hERG current change (%, negative = inhibition) at 10uM” value is given as -4.01%.
As to `COc1cccc(C2C(C(=O)c3cc4ccccc4o3)=C(O)C(=O)N2c2cc(C)on2)c1` (stereo not drawn), the “hERG current change (%, negative = inhibition) at 10uM” value is on record as 7.91%.
With `CCOC(=O)N1CCC(N2CCCC(C(=O)c3ccccc3OC)C2)CC1` (stereo not drawn) the figure was -67.7%.
The figure for `Cc1cc(N2CCN(C)CC2)nc2ccc(NC(=S)NCCC(C)C)cc12` is -51.2%.
With `O=C(C1=C[C@@H](c2ccc(C(F)(F)F)cc2)C[C@@H](OCCCCO)O1)N1CCOCC1`, the “hERG current change (%, negative = inhibition) at 10uM” value is reported as -3.65%.
With `CCC1CCCCN1C(=O)CCn1c(=O)oc2ccccc21` (stereo not drawn) the figure was -17.7%; with `O=c1[nH]ccc2c(O)cccc12`, 20.1%; with `Cc1ccc(N(CC(O)CN2CCCCC2)S(=O)(=O)c2ccc(C)cc2)cc1` (stereo not drawn), 13.8%.
With `COCCNc1nc(CSc2ccccc2)nc2sc(C)c(C)c12` the figure was -5.97%.
With `COC(=O)c1cc(S(=O)(=O)NCC2CCN(Cc3cccc(Cl)c3)CC2)c[nH]1` the figure was -41.9%; with `CN(C)C1(CNC(=O)C2CCN(S(=O)(=O)c3cccc(C(F)(F)F)c3)CC2)CCCCC1`, -34.6%.
As for `CC(C)(C)c1ccc(OCC(=O)NCCN2CCCC2)cc1.Cl`, the “hERG current change (%, negative = inhibition) at 10uM” value is -33.7%.
The figure for `C=CCn1cccc(C(=O)Nc2ccc(C)cc2)c1=O` is -7.96%.
Turning to `COc1ccc(-n2nc(C(=O)NCC(=O)NCc3ccccc3OC)c3ccccc3c2=O)c(OC)c1`, the “hERG current change (%, negative = inhibition) at 10uM” value is 7.07%.
As to `CCOc1ccc(C(=O)N2CCCC(c3nc(-c4cccs4)no3)C2)cc1` (stereo not drawn), the “hERG current change (%, negative = inhibition) at 10uM” value is given as -46.9%.
The figure for `CC(=O)Nc1cc(C(=O)N2CCC3(CC2)OCCO3)ccc1Sc1ccc(F)cc1` is 2.37%.
`O=C(Nc1nc2n(n1)C(c1ccc(F)cc1)CC(c1ccccc1)N2)c1ccco1` (stereo not drawn): the “hERG current change (%, negative = inhibition) at 10uM” value was -57.4%.
With `N#Cc1ccc(CN2CCN(C(=O)c3cccc(S(=O)(=O)N4CCCCCC4)c3)CC2)cc1` the figure was -75.8%; with `COC(=O)c1c(C)[nH]c(C(=O)COc2ccc3ccc(=O)oc3c2)c1C`, 11.5%; with `COc1cccc(NC(=O)C2CCN(C(=O)[C@@H]3Cc4ccccc4CN3)CC2)c1`, -48.1%.
Regarding `COc1ccc(CCC(C)Nc2cccc(C)c2)cc1` (stereo not drawn), the “hERG current change (%, negative = inhibition) at 10uM” value is reported as 4.48%.
The figure for `Cc1ccc(S(=O)(=O)Nc2ccc(SC(F)F)cc2)c(C)c1` is 10.3%; for `O=C(CCC1CCCCC1)NNC(=O)c1cnccn1` it is -4.92%; for `Cc1ccc(C)c(S(=O)(=O)NCC(c2ccco2)N2CCc3ccccc3C2)c1` (stereo not drawn) it is -9.3%.
The figure for `Cc1ccc(NC(=O)COC(=O)Cc2c[nH]c3ccccc23)cc1C` is -7.15%; for `CC1(C)Cc2ccccc2-c2nnc(SCC(=O)Nc3nc4ccccc4s3)n21` it is -74.4%.
Take `CC(=NCCCn1ccnc1)c1c(O)n(-c2ccccc2)c(=O)[nH]c1=O`: the “hERG current change (%, negative = inhibition) at 10uM” value turned out to be 5.91%.
With `S=C(NCc1ccc(Cl)c(Cl)c1)Nc1ccc2c(c1)OCO2` the figure was -6.19%.
The figure for `Cc1nnc2ccc(-c3ccc(NS(=O)(=O)c4ccc(F)cc4F)cc3)nn12` is -25.2%; for `CC(=O)N1CCN=C1SCc1ccccc1F` it is 12.6%.
With `COc1ccc(CCNC(=O)CNCC2CCCO2)cc1OC.O=C(O)C(=O)O` (stereo not drawn) the figure was 14.1%; with `COc1cccc2[nH]c3c(N4CCc5ccccc5C4)ncnc3c12`, 4.69%.
On to `COc1ccc(CCNCc2ccc(Br)cc2)cc1OC.O=C(O)C(=O)O`, for which the “hERG current change (%, negative = inhibition) at 10uM” value is on record as -62.9%.
On to `Cc1ccc(NC(=O)CNC(=O)c2cccs2)c(O)c1`, for which the “hERG current change (%, negative = inhibition) at 10uM” value turned out to be 15.1%.
Regarding `Cc1cccc(NC(=S)N(CCCN2CCOCC2)Cc2ccccn2)c1`, the “hERG current change (%, negative = inhibition) at 10uM” value is given as -22.3%.
With `Cc1nc(NCc2ccco2)c2oc3ccccc3c2n1` the figure was -29.8%; with `CC(C)Oc1ccc(-c2nc(NCC3CCCO3)c3ccccc3n2)cc1` (stereo not drawn), -27.4%.
With `Cc1ccc(NC(=O)CSc2nnc(-c3cnccn3)n2C)cc1C` the figure was -5.78%.
With `Cc1cc(C)cc(NC(=S)NCCCO)c1` the figure was -0.803%; with `O=C(Nc1cc(Cl)ccc1Cl)c1noc2c1CCCC2`, 12.4%; with `CC(=O)Nc1ccc(NC(=O)C(C)OC(=O)CCCc2c[nH]c3ccccc23)cc1` (stereo not drawn), 7.68%.
For `O=C(C1CCN(CCCc2ccccc2)CC1)N(CCc1ccccc1)Cc1ccccc1.O=C(O)C(=O)O`, the “hERG current change (%, negative = inhibition) at 10uM” value is on record as -75%.
The figure for `Cn1c(N)c(C(=O)COC(=O)CSc2ccc(Cl)cc2)c(=O)n(C)c1=O` is -61.2%; for `O=C1N=C(N2CCOCC2)S/C1=C/c1cccs1` it is -5.52%; for `CCCCCCCC(=O)NNC(=O)c1ccc([N+](=O)[O-])cc1` it is -20.6%.
With `Cn1cc(CNCc2cn[nH]c2-c2ccc(F)cc2)c(-c2ccc3c(c2)OCCO3)n1` the figure was -21.6%.
Turning to `COc1cc(NC(=O)C(C)Oc2ccccc2)cc(OC)c1` (stereo not drawn), the “hERG current change (%, negative = inhibition) at 10uM” value was -2.9%.
The figure for `COc1ccccc1C(=O)C1CCCN(C(=O)c2ccccn2)C1` (stereo not drawn) is 12.4%; for `CN1C(=O)C(=Cc2ccc(N3CCOCC3)c([N+](=O)[O-])c2)C(=O)N(C)C1=O` it is 11.4%; for `CC(C)(O)C#Cc1ccc(C(=O)Nc2ccc3c(c2)OCO3)s1` it is 22.7%.
With `O=c1c2ccccc2ncn1CCOCCOc1ccc([N+](=O)[O-])cc1` the figure was -64.3%.
With `Cc1cccc(OCCCOc2cccc3cccnc23)c1C` the figure was 10.4%; with `CN(CC(=O)NCCN1CCN(Cc2ccccc2)CC1)S(=O)(=O)c1cccc2nsnc12`, -25.4%; with `COCCN(CC(=O)NC1CCCCC1)C(=O)CCCC(=O)Nc1ccccn1`, 10%.
Turning to `CN1CCN(C(=O)/C=C/c2ccc(C#N)cc2)CC1`, the “hERG current change (%, negative = inhibition) at 10uM” value is given as -54.3%.
As to `CCOC(=O)C1(CCOc2ccccc2)CCN(Cc2ccccc2O)CC1`, the “hERG current change (%, negative = inhibition) at 10uM” value amounted to -30.8%.
With `CCCN1C2CCCC1CC(NC(=O)c1ccccc1OC)C2` (stereo not drawn) the figure was -3.42%.

For the origin of these results see PMC4336329 (PLoS ONE, 2015).
